Molecules are shown by their SMILES. Among all 140,000 compounds or so, about 4,300 (3.1%) were called active. Not shown: some 21% with an inconclusive outcome. What follows is part of a selection rich in actives, with near analogues and random picks from the rest. Values without a mark were called inactive.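 Rule for the calls: active = readout at or below -70, meaning at least 70% loss of cells showing the perinucleolar compartment, a nuclear body marking cancer cells; inconclusive = readout between -30 and a set limit; inactive = the rest.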

The experiment is described as follows: High Content Assay for Compounds that inhibit the Assembly of the Perinucleolar Compartment.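 Note: plate controls were DMSO wells for no effect and camptothecin positive control wells for full effect.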 The following applies: PC3M PTB-GFP, PNC prevalence imaging, 16 h; at 10 µM; hits give low values. The essentials:
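Read-out is percentage of cells bearing a perinucleolar compartment, from automated 20x imaging of fixed, Hoechst-stained PC3M PTB-GFP cells. Cells were seeded 4 h, then exposed 16 h to compound (23 nl of library stock) in duplicate plates.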
In the case of `Cn1c(=O)c2c(nc(SCC(=O)Nc3ccccc3N3CCCCC3)n2C)n(C)c1=O`, the activity change (PNC), negative = inhibition was -26.8%.
As for `N#CCCN1CCN(S(=O)(=O)c2ccc(S(=O)(=O)N3CCCC3)cc2)CC1`, the activity change (PNC), negative = inhibition is -15%.
As for `O=C(c1ccc2c(c1)OCO2)N1CCOCC1`, the activity change (PNC), negative = inhibition was -100% (active).
In the case of `Cc1c(C(=O)N2CCOCC2)[nH]c2ccc(OCc3ccccc3)cc12`, the activity change (PNC), negative = inhibition was -12.2%.
To `CCOC(=O)C1C(=O)NC(N2CCN(c3ccccc3)CC2)=NC1c1ccco1` (stereo not given) belongs -90% (active); to `COc1cc(OC)cc(C(=O)NCC(=O)OCc2csc(-c3ccccc3)n2)c1`, 0.666%; to `O=C(CCc1[nH]c2ccccc2c1Sc1ccccc1)N(CCO)CCO`, 85.7%.
Turning to `Cc1ccc(OCC(=O)N/N=C/c2ccncc2)cc1`, the activity change (PNC), negative = inhibition was 28.2%.
For the compound `Cc1cc(NC(=O)c2cccc(N3C(=O)CCC3=O)c2)no1`, the activity change (PNC), negative = inhibition was -7.91%.
With `Cc1cc(C)nc(N(C#N)CC(=O)Nc2ccccc2)n1`, the activity change (PNC), negative = inhibition was -18.1%.
For the compound `Cc1cccc2cc3c(N)c(C(=O)N4CCCc5ccccc54)sc3nc12`, the activity change (PNC), negative = inhibition was -97.5% (active).
For `Cc1ccc(C2C3=C(Nc4[nH]n(-c5ccccc5)c(=O)c42)c2ccccc2C3=O)cc1` (stereo not given), the activity change (PNC), negative = inhibition is -4.45%.
As to `CC1=C(C(=O)Nc2ccccc2)C(c2ccco2)C(C#N)=C(SCC(N)=O)N1` (stereo not given), the activity change (PNC), negative = inhibition is -15.2%.
For the compound `CCCN(CCC)C(=S)Nc1cc(C(=O)OC)ccc1C(=O)OC`, the activity change (PNC), negative = inhibition was 27.9%.
To `COc1cc2c(cc1OC)C(=O)NCC(C)(C)O2` belongs 47.7%; to `COc1ccc(NC(=S)NC2CCS(=O)(=O)C2)cc1` (stereo not given), 36.6%.
As to `c1ccc2cc3c(NCCN4CCOCC4)ccnc3cc2c1`, the activity change (PNC), negative = inhibition was -103% (active).
`CCOc1ccc(NC(=O)CSc2ncnc3c2sc2ccccc23)cc1`: the activity change (PNC), negative = inhibition was 42.2%.
To `O=C(NCCCO)/C(=C\C=C\c1ccccc1)NC(=O)c1ccccc1Cl` belongs 26.4%.
On to `CCN(CC)CCNC(=O)Cn1cnc2sc(C)c(S(=O)(=O)N3CCOCC3)c2c1=O`, for which the activity change (PNC), negative = inhibition is -100% (active).
On to `CCOc1ccccc1Nc1nnc(SCC(=O)Nc2cc(C)on2)s1`, for which the activity change (PNC), negative = inhibition was 1.96%.
Take `Cc1nn(Cc2ccc(F)cc2)c(C)c1NC(=O)c1noc2c1CCc1ccccc1-2`: the activity change (PNC), negative = inhibition is -5.67%.
On to `Cn1nnnc1SCC(=O)Nc1ccccc1C(=O)NC1CC1`, for which the activity change (PNC), negative = inhibition was -17.1%.
As to `Cc1ccc(OCC(=O)N/N=C\c2ccco2)c(C)c1`, the activity change (PNC), negative = inhibition was 54.4%.
To `COc1ccc(-c2csc(NC(=O)COC(=O)c3ccc(Br)o3)n2)cc1` belongs -8.03%.
Take `O=C(CN1CCN(S(=O)(=O)c2ccc(Br)cc2)CC1)Nc1ccccc1C(=O)c1ccccc1`: the activity change (PNC), negative = inhibition was 41.1%.
Regarding `N#Cc1ccc(N2Cc3ccccc3/C2=N/C(=O)Nc2ccc(Cl)cc2)cc1`, the activity change (PNC), negative = inhibition was 16.1%.
To `CC1(C)Cc2cccc(OCC(=O)Nc3nccs3)c2O1` belongs -87.8% (active).
To `O=C(CN1CCN(S(=O)(=O)c2ccc(F)cc2)CC1)Nc1ccccc1F` belongs -12%.
Consider `COc1ccc(-c2nc(SCC(=O)N3CCOCC3)n[nH]2)cc1`, for which the activity change (PNC), negative = inhibition was -17.8%.
On to `COc1ccc(S(=O)(=O)NC(C)C(=O)Nc2cccc([N+](=O)[O-])c2)cc1` (stereo not given), for which the activity change (PNC), negative = inhibition is -19.9%.
Regarding `COc1ccc(C(=O)ON=C2c3ccccc3-c3ccccc32)cc1OC`, the activity change (PNC), negative = inhibition is 2.98%.
As to `CC(C)CCN1C(=O)c2ccc(C(=O)Nc3cccc(S(N)(=O)=O)c3)cc2C1=O`, the activity change (PNC), negative = inhibition was -6.14%.
To `CC(=O)Nc1ccc(C(=O)OCC(=O)Nc2ccc([N+](=O)[O-])cc2C(F)(F)F)cc1` belongs -8.91%; to `N/C(=N\OS(=O)(=O)c1cccc([N+](=O)[O-])c1)c1ccncc1`, -108% (active).
To `O=C(CN1CCN(c2ccc(O)cc2)CC1)Nc1cc(S(=O)(=O)N2CCOCC2)ccc1Cl` belongs 32%; to `CCOc1ccc2nc(Nc3nc4ccc(NC(C)=O)cc4s3)sc2c1`, 10%; to `CSc1ccccc1NC(=O)c1cc(C2CC2)on1`, -108% (active).
Regarding `O=c1oc2cc(O)ccc2cc1-c1ccc(F)cc1`, the activity change (PNC), negative = inhibition was 13%.
To `COCC(=O)Nc1cc(C(=O)OC)cc(C(=O)OC)c1` belongs 0.32%; to `Cn1nccc1CNC(=O)c1ccnn1C`, 23.5%; to `COC(=O)Cc1ccc(NC(=S)NCc2ccccc2)cc1`, -25.7%.
To `Cc1cccc(C(=O)NC(=S)N2CCN(c3ccc([N+](=O)[O-])cc3)CC2)c1` belongs 8.71%.
Turning to `C/C(=N\NC(=O)c1ccc(NS(=O)(=O)c2cccs2)cc1)c1ccc2ccccc2c1`, the activity change (PNC), negative = inhibition was 3.73%.
For the compound `CC(C)c1nccn1S(=O)(=O)c1cc([N+](=O)[O-])ccc1Cl`, the activity change (PNC), negative = inhibition is 2.64%.
With `COc1ccccc1C(=O)Nn1c(-c2cccs2)nc2ccccc2c1=O`, the activity change (PNC), negative = inhibition is -26.6%.
For `O=C(NCCc1ccccc1)C1CCC(Cn2c(=O)c3ccccc3n(Cc3cccnc3)c2=O)CC1` (stereo not given), the activity change (PNC), negative = inhibition was 13.2%.
To `CC(=O)Nc1cccc(Oc2cc(C#N)c(C#N)cc2N2CCOCC2)c1` belongs -107% (active); to `CCc1nnc(NC(=O)CCN(c2ccc(C)cc2)S(=O)(=O)c2ccccc2)s1`, 2.13%.
For the compound `O=[N+]([O-])c1cccc(S(=O)(=O)N2CCCCCC2)c1`, the activity change (PNC), negative = inhibition is -7.16%.
With `Cn1nnnc1SCC(=O)N1CCN(C(c2ccccc2)c2ccccc2)CC1`, the activity change (PNC), negative = inhibition is -100% (active).
In the case of `CNc1nc(Nc2ccc(C)c(Cl)c2)nc(N)c1[N+](=O)[O-]`, the activity change (PNC), negative = inhibition is -113% (active).
Take `CCCC(NC(=O)c1ccco1)c1nc2ccccc2[nH]1` (stereo not given): the activity change (PNC), negative = inhibition is 16.4%.
To `CC(C)CNC(=O)COC(=O)/C=C/c1ccco1` belongs 0.199%; to `Cc1nn(Cc2ccc(F)cc2)c(C)c1NC(=O)c1cccnc1Cl`, -102% (active).
To `CC(C)C(=O)NC(=S)Nc1ccccc1F` belongs 28.8%; to `CC1CCN(c2ccc(S(=O)(=O)Nc3cc(C(=O)O)cc(C(=O)O)c3)cc2[N+](=O)[O-])CC1`, -0.23%; to `COc1ccc(S(=O)(=O)Nc2ccc3oc(C)c(C(C)=O)c3c2)cc1`, 56.6%.
Regarding `O=S(=O)(NCC1CCCO1)c1cnc(Cl)c(Cl)c1` (stereo not given), the activity change (PNC), negative = inhibition is -19.6%.
As to `CCCCN(CC)C(=S)Nc1ccc2nc3n(c(=O)c2c1)CCCCC3`, the activity change (PNC), negative = inhibition is 41.2%.
To `CCN(CC)c1ccc(C2C3CCCCC3(O)CCN2CC(=O)Nc2ccccc2)cc1` (stereo not given) belongs -22.9%; to `Cc1cc(Oc2ccccc2)nc(N2CCOCC2)n1`, 31.1%.
As for `O=C(Nc1ccccc1Cl)O/N=C(/c1ccccc1)c1ccccn1`, the activity change (PNC), negative = inhibition is -96.2% (active).
Turning to `COc1ccccc1/C=N\Nc1cc(C)nc(-n2nc(C)cc2C)n1`, the activity change (PNC), negative = inhibition is -20.8%.
To `CC(=O)Nc1ccc(SCC(=O)Nc2ccccc2Oc2ccccc2)cc1` belongs -10.5%; to `Cc1ccc(S(=O)(=O)N2CC(=O)Nc3ccccc32)cc1C`, 5.54%; to `CCCCN(CC)CCNC(=O)c1[nH]c(C)c(C(C)=O)c1C`, -4.29%.
In the case of `c1n[nH]c(NCc2ccc3c(c2)OCO3)n1`, the activity change (PNC), negative = inhibition was -81.5% (active).
Take `COc1cccc(N2C(=O)CC(N3CCN(S(=O)(=O)c4ccccc4)CC3)C2=O)c1` (stereo not given): the activity change (PNC), negative = inhibition is -19.9%.
On to `COC(=O)C(C)N(C#N)c1nc(C)nc(C)n1` (stereo not given), for which the activity change (PNC), negative = inhibition was 10.7%.
To `COc1ccc(-n2nc3c(c2NC(=O)Cc2cccc(C)c2)CS(=O)C3)cc1` (stereo not given) belongs 1.65%.
As for `Cc1cc(C(=O)Nc2c(C)nn(Cc3ccccc3)c2C)on1`, the activity change (PNC), negative = inhibition is 36%.
Take `Cc1ccc(NC(=S)NCc2ccccc2Cl)c(C)c1`: the activity change (PNC), negative = inhibition is 22.9%.
To `Cc1ccc(-c2cc(C(=O)N/N=C/C=C/c3ccccc3)n[nH]2)o1` belongs -21.8%.
For the compound `CCNC(=O)NC(=O)C(C)OC(=O)C1CCN(S(=O)(=O)c2ccccc2F)CC1` (stereo not given), the activity change (PNC), negative = inhibition is -28.8%.
For `COc1cc(CCC(=O)OCC(=O)Nc2cccc(S(N)(=O)=O)c2)cc(OC)c1OC`, the activity change (PNC), negative = inhibition is 17.9%.
Take `O=C(Cc1ccccc1)NC(=S)Nc1ccc(N2CCCCC2)cc1`: the activity change (PNC), negative = inhibition is -26.1%.
To `COCCOC(=O)C1=C(C)NC(=O)CC1c1cc2c(cc1Br)OCO2` (stereo not given) belongs 63.3%; to `O=C(c1cc(-c2ccc(O)cc2)on1)N1CCCc2ccccc21`, -28.7%.
As to `CCOC(=O)Cc1csc(NC(=O)CSc2ccc(Br)cc2)n1`, the activity change (PNC), negative = inhibition is 34.9%.
With `CCc1ccc(C2C(C#N)=C(N)N(N(C)C)C3=C2C(=O)CCC3)s1` (stereo not given), the activity change (PNC), negative = inhibition is 36.4%.
On to `CCOc1ccccc1C1C(C(=O)OC)=CN(C)C=C1C(=O)OC`, for which the activity change (PNC), negative = inhibition was 3.14%.
To `COc1ccc(C2COC(=O)C2=N)c(NC(=O)c2ccccc2)c1` (stereo not given) belongs -25.6%; to `CCCCOC(=O)c1[nH]c(C)c(C(=O)OC)c1C`, -88.2% (active).
Consider `OC(COCc1ccco1)CN1CCN(c2ccccc2)CC1` (stereo not given), for which the activity change (PNC), negative = inhibition is -85.3% (active).
For `O=C(Nc1cn(-c2ccccc2)nc1-c1ccccc1)c1ccccc1`, the activity change (PNC), negative = inhibition was 22.3%.
Take `CCCCOC(=O)Nc1nccs1`: the activity change (PNC), negative = inhibition was 243%.
With `O=C(c1cccnc1NCc1ccccc1)N1CCOCC1`, the activity change (PNC), negative = inhibition is 40.9%.
For the compound `CCOc1ccc2nc(NC(=O)c3cc([N+](=O)[O-])ccc3N3CCOCC3)sc2c1`, the activity change (PNC), negative = inhibition was -84.5% (active).
To `Cc1cc(NS(=O)(=O)c2ccc(NC(=S)NC(=O)c3ccc(F)cc3Cl)cc2)no1` belongs -22%.
To `CCN(CC)c1ccc(C(=O)N/N=C(\C)c2cccc(OC)c2)cc1` belongs 14.7%.
With `CCOc1ccc(S(=O)(=O)N(CC(=O)NCC(F)(F)F)Cc2ccco2)cc1`, the activity change (PNC), negative = inhibition is 52.1%.
For the compound `C=C(C)C1CC=C(C)/C(=N\NC(=O)CNc2ccccc2OC)C1` (stereo not given), the activity change (PNC), negative = inhibition was -81.8% (active).
Turning to `COc1ccc(N2C(=O)C(O)C2c2ccc(C)cc2)cc1` (stereo not given), the activity change (PNC), negative = inhibition was -29.1%.
To `CCn1nc(C(=O)OCC(=O)N2c3ccccc3CC2C)c2ccccc2c1=O` (stereo not given) belongs -8.81%.

The values are drawn from PubChem BioAssay AID2417 (National Center for Advancing Translational Sciences (NCATS), 2010).
